From PubChem BioAssay (NCATS)
Records with an inconclusive call do not appear. Calls of active or inactive are those of the source. Calls come from the whole dose curve; as a rule, active = well fitted curve in the direction sought with a large enough effect; inconclusive = small, poorly fitted or top-dose-only effect, or another doubt; inactive = no such curve, though single readings can be large; an effect the other way counts as inactive or inconclusive.

Legend:
[1] = biological target: Glutathione peroxidase 1 (Homo sapiens) (UniProt P07203); assay: Primary qHTS Assay for Inhibitors of Recombinant Selenoprotein Glutathione Peroxidase 1 (GPX1) (AID 1845191); note: nearly all actives have a fitted effect of over 65% in size
Method in brief: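 10 nM GPX1 + cpd, 30 min RT; start w/ 1 mM GSH, 0.5 mM cumene hydroperoxide, 0.5 mM NADPH, 100 nM GR, 0.01% BSA; buffer 50 mM Tris-HCl pH 7.5, 2 mM EDTA, 150 mM NaCl; Fl 340/450, 0 & 15 min.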

[2] = biological target: Phospholipid hydroperoxide glutathione peroxidase GPX4 (Homo sapiens) (UniProt P36969); assay: Primary qHTS Assay for Inhibitors of Recombinant Selenoprotein Glutathione Peroxidase 4 (GPX4) (AID 1845192); note: nearly all actives have a fitted effect of over 65% in size
Method in brief: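 NADPH consumption, followed by fluorescence at 340/450 nm between 0 and 15 min, reports GPX4 activity via coupled glutathione reductase (100 nM). Enzyme 200 nM was pre-exposed to compound 30 min; 0.5 mM cumene hydroperoxide and 1 mM GSH served as substrates.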

[3] = biological target: Luciferin 4-monooxygenase (Photinus pyralis) (UniProt P08659); assay: Primary firefly luciferase (FLuc) qHTS assay for identification of artifact compounds. (AID 1845220); note: nearly all actives have a fitted effect of over 60% in size
Method in brief: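 Compounds sat 15 min at room temperature with 10 uM luciferin and 10 uM ATP (pH 7.6 Tris acetate). Firefly luciferase (10 nM final) was then added, and luminescence was read 5 min later. Data normalized to no-enzyme and DMSO controls were Hill-fitted.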

[4] = Primary fluorescence-based thiol-reactive (MSTI) qHTS assay for identification of artifact compounds. (AID 1845221);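 note: thiol-reactive compounds lower the probe fluorescence signal; nearly all actives have a fitted effect of over 65% in size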
Method in brief: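 MSTI probe at 4 uM final in 2% DMSO/PBS pH 7.4; compounds, 1 h at room temperature in dark. Fluorescence Ex/Em 525/598 nm, normalised to Acetyl-MSTI and MSTI, fitted to 4-parameter Hill.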

[5] = Quantitative High-Throughput drug screen in 47 multiple myeloma cell lines against the NCATS MIPE library collection: FR4_PLB cell viability assay (AID 1918924; note: nearly all actives have a fitted effect of over 35% in size; note: potency is the fitted concentration of half-maximal effect)
Method in brief: (§1)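 Luminescent ATP measurement with CellTiter-Glo gives viability, scaled between DMSO-only wells (100%) and media-only wells (0%). Cells, 500 per well, faced library compounds for 48 hours at 37C.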

[6] = Quantitative High-Throughput drug screen in 47 multiple myeloma cell lines against the NCATS MIPE library collection: Delta47_JCRB cell viability assay (AID 1918925; note: potency is the fitted concentration of half-maximal effect; nearly all actives have a fitted effect of over 45% in size)
Method in brief: (§2)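 Relative luminescence from CellTiter-Glo served as the viability signal, referenced to DMSO-treated (100%) and cell-free medium (0%) controls. Treatment lasted 48 hours at 37C with 500 cells per well.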

[7] = Quantitative High-Throughput drug screen in 47 multiple myeloma cell lines against the NCATS MIPE library collection: EJM_DSMZ cell viability assay (AID 1918926; note: nearly all actives have a fitted effect of over 30% in size; note: potency is the fitted concentration of half-maximal effect)
Method in brief: as §2

[8] = Quantitative High-Throughput drug screen in 47 multiple myeloma cell lines against the NCATS MIPE library collection: AMO1_DSMZ cell viability assay (AID 1918927; note: nearly all actives have a fitted effect of over 30% in size; note: potency is the fitted concentration of half-maximal effect)
Method in brief: as §2

[9] = Quantitative High-Throughput drug screen in 47 multiple myeloma cell lines against the NCATS MIPE library collection: ARP1_JJKsccF8 cell viability assay (AID 1918928; note: nearly all actives have a fitted effect of over 40% in size; note: potency is the fitted concentration of half-maximal effect)
Method in brief: (§3)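 ATP readout (CellTiter-Glo), 48 h drug incubation, 37 °C/5% CO2, 500 cells per well; normalisation to DMSO (100%) and media-only (0%) controls.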

[10] = Quantitative High-Throughput drug screen in 47 multiple myeloma cell lines against the NCATS MIPE library collection: ARD_JJKsccE7 cell viability assay (AID 1918929; note: potency is the fitted concentration of half-maximal effect)
Method in brief: as §2

[11] = Quantitative High-Throughput drug screen in 47 multiple myeloma cell lines against the NCATS MIPE library collection: Karpas620_DSMZ cell viability assay (AID 1918959); note: nearly all actives have a fitted effect of over 30% in size; note: potency is the fitted concentration of half-maximal effect
Method in brief: as §1

[12] = Quantitative High-Throughput drug screen in 47 multiple myeloma cell lines against the NCATS MIPE library collection: KMM1_JCRB cell viability assay (AID 1918960); note: nearly all actives have a fitted effect of over 30% in size; note: potency is the fitted concentration of half-maximal effect
Method in brief: as §3

[13] = Quantitative High-Throughput drug screen in 47 multiple myeloma cell lines against the NCATS MIPE library collection: Karpas417_ECACC cell viability assay (AID 1918961); conditions: Karpas417 myeloma viability, CellTiter-Glo ATP luminescence, 48 h; viability (% of DMSO): at 45.8 µM (top of the series); note: potency is the fitted concentration of half-maximal effect
Method in brief: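 Steps: seed 500 cells per well; pin-transfer MIPE 4.0 library; incubate 48 h at 37C, 5% CO2, humidified; add CellTiter-Glo, 5 min room temperature; read luminescence.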

[14] = Quantitative High-Throughput drug screen in 47 multiple myeloma cell lines against the NCATS MIPE library collection: KHM11_PLB cell viability assay (AID 1918962); note: potency is the fitted concentration of half-maximal effect; nearly all actives have a fitted effect of over 35% in size
Method in brief: as §1

[15] = Quantitative High-Throughput drug screen in 47 multiple myeloma cell lines against the NCATS MIPE library collection: JIM3_ECACC cell viability assay (AID 1918963; note: potency is the fitted concentration of half-maximal effect; nearly all actives have a fitted effect of over 35% in size)
Method in brief: as §1

[16] = Quantitative High-Throughput drug screen in 47 multiple myeloma cell lines against the NCATS MIPE library collection: JIM1_ECACC cell viability assay (AID 1918964; note: potency is the fitted concentration of half-maximal effect)
Method in brief: as §2

[17] = tested on: Nanoluciferase (engineered Oplophorus gracilirostris luciferase); assay: Primary Nanoluciferase (NLuc) qHTS assay for identification of artifact compounds. (AID 1845222)
Method in brief: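 Luminescence from secreted NLuc (filtered, 1:55-diluted S16 cell medium) read 5 min after Nano-Glo substrate; compounds preincubated 15 min, RT. Hill fits of inhibition normalized to DMSO and no-enzyme.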

Chain of Phospholipid hydroperoxide glutathione peroxidase GPX4 (Homo sapiens) (P36969 whole entry, looked up): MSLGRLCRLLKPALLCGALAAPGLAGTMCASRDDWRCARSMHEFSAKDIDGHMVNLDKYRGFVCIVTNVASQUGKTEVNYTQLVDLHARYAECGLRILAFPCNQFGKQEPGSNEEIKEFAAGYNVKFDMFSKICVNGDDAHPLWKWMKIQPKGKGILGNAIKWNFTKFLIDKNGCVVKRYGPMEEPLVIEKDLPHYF
Chain of Glutathione peroxidase 1 (Homo sapiens) (P07203 whole entry, looked up): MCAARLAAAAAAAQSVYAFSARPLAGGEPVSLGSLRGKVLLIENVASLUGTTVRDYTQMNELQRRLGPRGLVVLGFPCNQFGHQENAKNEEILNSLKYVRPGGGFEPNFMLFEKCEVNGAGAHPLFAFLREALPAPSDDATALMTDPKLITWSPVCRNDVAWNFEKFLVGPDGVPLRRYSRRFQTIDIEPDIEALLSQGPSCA

Compound | Potency [1] | Potency [2] | Potency [3] | Potency [4] | Potency [5] | Potency [6] | Potency [7] | Potency [8] | Potency [9] | Potency [10] | Potency [11] | Potency [12] | Potency [13] | Potency [14] | Potency [15] | Potency [16] | outcome [17]
COc1cc(CCc2cc(NC(=O)c3ccc(N4C[C@@H](C)N[C@@H](C)C4)cc3)n[nH]2)cc(OC)c1 | inactive | inactive | inactive | inactive | 18.7 µM (active) | 14.8 µM (active) | 18.7 µM (active) | 18.7 µM (active) | 18.7 µM (active) | 16.6 µM (active) | 20.9 µM (active) | 18.7 µM (active) | 2.35 µM (active) | 9.35 µM (active) | 14.8 µM (active) | 2.35 µM (active) | 
Oc1ccc([C@@H]2Oc3ccc(O)cc3[C@@H]3CCC[C@@H]32)cc1 | inactive | inactive | inactive | inactive |  |  |  | inactive | 23.5 µM (active) | inactive | inactive | inactive |  |  |  |  | inactive
CN(C)CC(=O)N1CCC(c2ccc(NC(=O)c3ncc(C#N)[nH]3)c(C3=CCCCC3)c2)CC1 | inactive | inactive | inactive | inactive | inactive | 18.7 µM (active) | 18.7 µM (active) | 7.43 µM (active) | inactive | 3.32 µM (active) | inactive | inactive | 2.35 µM (active) | 20.9 µM (active) |  | 5.26 µM (active) | inactive
O=C(Nc1ccc(Oc2ccnc3[nH]ccc23)c(F)c1)c1cccn(-c2ccc(F)cc2)c1=O | inactive | inactive | inactive | inactive |  |  |  | inactive | inactive |  | inactive | 2.64 µM (active) | 0.0047 µM (active) |  |  |  | inactive
Oc1cc(-c2nc(-c3ccccc3)[nH]c2-c2ccncc2)ccc1Cl | inactive | inactive | inactive | inactive |  |  | 18.7 µM (active) | 5.26 µM (active) | 14.8 µM (active) | 5.9 µM (active) | 5.9 µM (active) | 1.87 µM (active) |  | 1.18 µM (active) |  |  | inactive
Nc1ccc(C(=O)Nc2cccc(-c3nc(N4CCOCC4)c4oc5ncccc5c4n3)c2)cn1 | inactive | inactive | inactive | inactive | 18.7 µM (active) | 0.935 µM (active) | 16.6 µM (active) | 6.62 µM (active) | 6.62 µM (active) | 1.66 µM (active) | 6.62 µM (active) | 0.418 µM (active) | 0.526 µM (active) | 7.43 µM (active) |  | 5.26 µM (active) | inactive
CC(O)(C#Cc1ccc2c(c1)N(c1nc(N)ncc1Cl)CC2)c1nccs1 (stereo not given) | inactive | inactive | inactive | inactive |  |  | 11.8 µM (active) | 13.2 µM (active) |  | 18.7 µM (active) |  | 5.26 µM (active) | 4.69 µM (active) |  |  |  | inactive
CS(=O)(=O)N1CCc2c(-c3cnc(N)nc3)nc(N3CCOCC3)nc21 | inactive | inactive | inactive | inactive | 0.59 µM (active) | 0.148 µM (active) | 2.09 µM (active) |  | 0.0418 µM (active) |  |  | 0.0662 µM (active) |  |  |  |  | inactive
CCOc1cc2c(c(F)c1OCC)C(=N)N(CC(=O)c1cc(N3CCOCC3)c(OC)c(C(C)(C)C)c1)C2 | inactive | inactive | inactive |  | 23.5 µM (active) | 14.8 µM (active) | 20.9 µM (active) |  | 18.7 µM (active) |  |  |  | inactive |  | 9.35 µM (active) |  | inactive
CC(C)C[C@H](NC(=O)[C@@H](NC(=O)c1cccc(-c2ccccc2)n1)[C@@H](C)O)B(O)O | inactive | inactive | inactive | inactive | 0.0209 µM (active) | 0.0166 µM (active) | 0.0469 µM (active) |  | 0.0166 µM (active) |  | 0.0148 µM (active) | 0.0074 µM (active) |  | 0.0187 µM (active) |  | 0.0105 µM (active) | inactive
Cn1cnc2c(F)c(Nc3ccc(Br)cc3F)c(C(=O)NOCCO)cc21 | inactive | inactive | inactive | inactive | inactive |  | inactive | 1.05 µM (active) | inactive | 0.0033 µM (active) | 0.0833 µM (active) |  |  |  | 0.372 µM (active) |  | inactive
CCOC(=O)[C@@H](N)Cc1ccc(-c2cc(O[C@H](c3ccc(Cl)cc3-n3ccc(C)n3)C(F)(F)F)nc(N)n2)cc1 | inactive | inactive | inactive | inactive | 23.5 µM (active) | 23.5 µM (active) | 18.7 µM (active) | 9.35 µM (active) |  | 9.35 µM (active) | 9.35 µM (active) | 11.8 µM (active) | 9.35 µM (active) |  | 20.9 µM (active) | 6.62 µM (active) | inactive
Cc1ncc(-c2ccnc(Nc3ccc(S(C)(=O)=O)cc3)n2)n1C(C)C | inactive | inactive | inactive | inactive |  | 2.35 µM (active) | 2.96 µM (active) | 2.09 µM (active) | 2.96 µM (active) | 2.96 µM (active) | 3.72 µM (active) | 1.48 µM (active) |  | 1.66 µM (active) | 2.35 µM (active) | 2.35 µM (active) | inactive
